Screen size: about 5,500 compounds; about 2,000 (36%) were called active. About 18% were inconclusive and are not listed. Rule as the data show it: active = normalized growth mostly below about 0.91 (no sharp cut-off); inconclusive = no clear call, values can overlap the other calls; inactive = mostly above about 0.92. Some of the results follow.
Assay: chemical genetic growth profiling, strain panel (AID 1159580);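 also: tested at 20 µM; growth read once vehicle control cultures reached saturation at 30 °C; 1 = growth at the plate median or of vehicle wells; lower values mean less growth of the strain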
Settings: S. cerevisiae deletion strains, growth OD

Measured: normalized growth

O=C1[O][Bi][O]c2ccccc21
inactive: locus YAL021C, strain ccr4, active compounds read low 1.06 | locus YAL026C, strain drs2, active compounds read low 1.05 | locus YAL030W, strain snc1, active compounds read low 0.972 | locus YBL061C, strain skt5, active compounds read low 1.04 | locus YBR009C, strain hhf1, active compounds read low 0.981 | locus YBR023C, strain chs3, active compounds read low 1.05 | locus YBR171W, strain sec66, active compounds read low 1.07 | locus YBR231C, strain swc5, active compounds read low 1.02 | locus YBR279W, strain paf1, active compounds read low 0.932 | locus YCL011C, strain gbp2, active compounds read low 0.966 | locus YCL016C, strain dcc1, active compounds read low 1.04 | locus YCL061C, strain MRC1, active compounds read low 1.05 | locus YCL069W, strain vba3, active compounds read low 1.06 | locus YCR088W, strain abp1, active compounds read low 1.07 | locus YDL005C, strain med2, active compounds read low 1.05 | locus YDL040C, strain nat1, active compounds read low 1.03 | locus YDR001C, strain nth1, active compounds read low 1.03 | locus YDR069C, strain doa4, active compounds read low 0.944 | locus YDR137W, strain rgp1, active compounds read low 1 | locus YDR159W, strain sac3, active compounds read low 0.954 | locus YDR297W, strain sur2, active compounds read low 0.94 | locus YDR334W, strain swr1, active compounds read low 1.05 | locus YDR335W, strain msn5, active compounds read low 1.04 | locus YDR392W, strain spt3, active compounds read low 1.03 | locus YEL003W, strain gim4, active compounds read low 1.03 | locus YEL037C, strain rad23, active compounds read low 1.03 | locus YEL061C, strain CIN8 (second series), active compounds read low 1.02 | locus YER015W, strain faa2, active compounds read low 0.951 | locus YER016W, strain bim1, active compounds read low 1.05 | locus YER111C, strain swi4, active compounds read low 1.02 | locus YER155C, strain BEM2 (second series), active compounds read low 0.997 | locus YGL167C, strain pmr1, active compounds read low 1.03 | locus YGL227W, strain vid30, active compounds read low 1.05 | locus YGL253W, strain hxk2, active compounds read low 1.05 | locus YHR013C, strain ard1, active compounds read low 1.02 | locus YHR030C, strain SLT2, active compounds read low 0.996 | locus YHR079C, strain IRE1, active compounds read low 0.985 | locus YHR142W, strain chs7, active compounds read low 1.08 | locus YJL092W, strain hpr5, active compounds read low 1.06 | locus YJL095W, strain BCK1, active compounds read low 1.02 | locus YJL115W, strain asf1, active compounds read low 1.03 | locus YJL129C, strain trk1, active compounds read low 1.05 | locus YJL154C, strain vps35, active compounds read low 1.04 | locus YJL166W, strain qcr8, active compounds read low 0.937 | locus YJR066W, strain TOR1, active compounds read low 0.925 | locus YKL160W, strain elf1, active compounds read low 0.996 | locus YKR026C, strain gcn3, active compounds read low 1.05 | locus YKR091W, strain srl3, active compounds read low 1.04 | locus YLL001W, strain dnm1, active compounds read low 1.04 | locus YLL026W, active compounds read low 1.01 | locus YLL041C, strain sdh2, active compounds read low 1.04 | locus YLR027C, strain aat2, active compounds read low 1.04 | locus YLR113W, strain HOG1, active compounds read low 1.06 | locus YLR221C, strain rsa3, active compounds read low 1.02 | locus YLR258W, strain gsy2, active compounds read low 1.02 | locus YLR262C, strain YPT6 (second series), active compounds read low 1.06 | locus YLR320W, strain mms22, active compounds read low 1.03 | locus YLR342W, strain FKS1, active compounds read low 1.01 | locus YLR357W, strain rsc2, active compounds read low 1 | locus YLR370C, strain arc18, active compounds read low 1.06 | locus YLR384C, strain iki3, active compounds read low 1.01 | locus YML120C, strain ndi1, active compounds read low 1.03 | locus YMR125W, strain sto1, active compounds read low 1.04 | locus YMR129W, active compounds read low 0.96 | locus YMR205C, strain PFK2, active compounds read low 0.985 | locus YMR231W, strain pep5, active compounds read low 1.02 | locus YNL071W, strain lat1, active compounds read low 1.03 | locus YNL183C, strain NPR1, active compounds read low 0.936 | locus YNL248C, strain rpa49, active compounds read low 1.07 | locus YNL322C, strain KRE1 (second series), active compounds read low 1.05 | locus YNR049C, strain mso1, active compounds read low 1.05 | locus YOR001W, strain rrp6, active compounds read low 1.06 | locus YOR070C, strain gyp1, active compounds read low 1.03 | locus YOR080W, strain dia2, active compounds read low 1.05 | locus YOR083W, strain WHI5, active compounds read low 1.03 | locus YOR231W, strain MKK1, active compounds read low 1.02 | locus YOR265W, strain rbl2, active compounds read low 1.04 | locus YOR290C, strain snf2, active compounds read low 1.01 | locus YPL051W, strain arl3, active compounds read low 0.945 | locus YPL078C, strain atp4, active compounds read low 1.04 | locus YPL106C, strain sse1, active compounds read low 1 | locus YPL240C, strain hsp82, active compounds read low 1.02 | locus YPL256C, strain CLN2, active compounds read low 1
active: locus YDR195W, strain ref2 1.3 [resistant] | locus YFR010W, strain ubp6, active compounds read low 1.11 [resistant] | locus YGL173C, strain kem1, active compounds read low 0.416 | locus YGL240W, strain doc1, active compounds read low 1.13 [resistant] | locus YHR027C, strain rpn1, active compounds read low 0.904 | locus YJL095W, strain BCK1 (second series), active compounds read low 0.914 | locus YJL164C, strain tpk1, active compounds read low 0.732 | locus YMR058W, strain fet3, active compounds read low 0.851 | locus YNL209W, strain ssb2, active compounds read low 0.923 | locus YOR106W, strain vam3, active compounds read low 0.861 | locus YOR270C, strain vph1, active compounds read low 1.35 [resistant]

— PubChem BioAssay AID1159580 (chemical genetic matrix, 2015)
